# Measurements taken from the supplement of paper PMC12494721.
# Counter-ions that a name gives are not always drawn.
# Legend:
# Details in all cases: incubation time: 27 h, anaerobic, 37 °C;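 for the amine columns active = adjusted P below 0.05 in both replicates with a change the same way and a mean fold change under 0.8 or over 1.25; inactive = the rest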
# [1] = tested on: Clostridium sporogenes DSM 1664; experiment: growth (OD595) fold change vs plate DMSO controls (fold change (ratio)); higher = more growth
# Method in brief: (§1)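 The reported measure is growth: the fold change against the median of DMSO controls on the plate. Absorbance at 595 nm from anaerobic 96-well mGAM cultures grown for 27 h at 37 °C was blank-subtracted, corrected for background with 20 µM compound solutions in water, and converted to OD with a calibration factor of 5. Fold changes above 1.5 appear as NA, and values are the mean of 2 biological replicates.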
# Escherichia coli IAI1 [2] = experiment: as above
# Method in brief: as §1
# [3] = tested on: Klebsiella aerogenes DSM 30053; experiment: as above
# Method in brief: as §1
# [4] = tested on: Ruminococcus gnavus DSM 108212; experiment: as above
# Method in brief: as §1
# [5] = tested on: Klebsiella aerogenes DSM 30053; experiment: fold change of Histamine concentration vs plate DMSO controls (fold change (ratio)); higher = more amine produced, active = hit call of the paper (significant change in both replicates, either direction)
# Method in brief: (§2)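 Anaerobic mGAM cultures of four gut bacterial strains were grown at 37 °C for 27 h in 80 µL wells, starting at OD 0.1 before 1:1 dilution. Compounds were at 20 µM final (sweeteners 50 µM). Whole cultures were extracted with cold acetonitrile/methanol containing 0.1% formic acid and centrifuged. Amines were quantified by LC–triple-quadrupole MS (dynamic MRM) against external calibration curves and drift-corrected within batch. Each value is the fold change versus plate DMSO controls, averaged over 2 biological replicates.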
# [6] = tested on: Clostridium sporogenes DSM 1664; experiment: fold change of Tryptamine concentration vs plate DMSO controls (fold change (ratio)); higher = more amine produced, active = hit call of the paper (significant change in both replicates, either direction)
# Method in brief: as §2
# [7] = tested on: Ruminococcus gnavus DSM 108212; experiment: as above
# Method in brief: as §2
# Escherichia coli IAI1 [8] = experiment: fold change of Putrescine concentration vs plate DMSO controls (fold change (ratio)); higher = more amine produced, active = hit call of the paper (significant change in both replicates, either direction)
# Method in brief: as §2
# [9] = tested on: Klebsiella aerogenes DSM 30053; experiment: as above
# Method in brief: as §2
# Escherichia coli IAI1 [10] = experiment: fold change of Cadaverine concentration vs plate DMSO controls (fold change (ratio)); higher = more amine produced, active = hit call of the paper (significant change in both replicates, either direction)
# Method in brief: as §2
# [11] = tested on: Klebsiella aerogenes DSM 30053; experiment: as above
# Method in brief: as §2
# [12] = tested on: Ruminococcus gnavus DSM 108212; experiment: fold change of 2-Phenylethylamine concentration vs plate DMSO controls (fold change (ratio)); higher = more amine produced, active = hit call of the paper (significant change in both replicates, either direction)
# Method in brief: as §2
SMILES,growth [1],growth (Escherichia coli IAI1 [2]),growth [3],growth [4],fold change of Histamine concentration [5],fold change of Tryptamine concentration [6],fold change of Tryptamine concentration [7],fold change of Putrescine concentration (Escherichia coli IAI1 [8]),fold change of Putrescine concentration [9],fold change of Cadaverine concentration (Escherichia coli IAI1 [10]),fold change of Cadaverine concentration [11],fold change of 2-Phenylethylamine concentration [12]
CCCCOC(=O)c1ccccc1Nc1cccc(C(F)(F)F)c1 [Ufenamate] (20 µM),0.986,1.07,1.07,0.991,0.944 (inactive),1.03 (inactive),1.11 (inactive),1.06 (inactive),0.979 (inactive),1.03 (inactive),1.02 (inactive),1.14 (inactive)
CC(=O)NCCCS(=O)(=O)O [Acamprosate calcium] (20 µM),1.08,0.999,0.963,0.795,1.02 (inactive),1.02 (inactive),0.996 (inactive),0.995 (inactive),1.02 (inactive),0.983 (inactive),1 (inactive),0.996 (inactive)
OC[C@H]1OC(O)[C@H](O)[C@@H](O)[C@@H]1O (some centres undefined) [Glucose/Dextrose] (50 µM),1.15,0.989,1.01,1.19,1.03 (inactive),1.01 (inactive),0.971 (inactive),0.982 (inactive),0.872 (inactive),1.11 (inactive),1.09 (inactive),0.935 (inactive)
Nc1nc(=O)n([C@@H]2CS[C@H](CO)O2)cc1F [(-) Emtricitabine] (20 µM),1.11,0.995,0.981,1.12,1.01 (inactive),1.03 (inactive),1.03 (inactive),1.01 (inactive),0.985 (inactive),0.996 (inactive),0.991 (inactive),1.06 (inactive)
Cc1cc(NS(=O)(=O)c2ccc(N)cc2)nc(C)n1 [Sulfisomidine] (20 µM),1.12,1.07,1.04,1.03,1.02 (inactive),1.08 (inactive),1.04 (inactive),0.985 (inactive),0.987 (inactive),0.993 (inactive),0.992 (inactive),1.08 (inactive)
Cn1ccnc1S [Methimazole] (20 µM),1.17,1.11,0.998,1.13,1.04 (inactive),0.989 (inactive),0.998 (inactive),1.17 (inactive),1 (inactive),0.976 (inactive),0.984 (inactive),0.993 (inactive)
C[C@]12CC[C@@H]3c4ccc(O)cc4CC[C@H]3[C@@H]1C[C@@H](O)[C@@H]2O [Estriol] (20 µM),1.12,0.963,1.17,1.15,0.888 (inactive),1.01 (inactive),0.936 (inactive),0.991 (inactive),0.993 (inactive),1.02 (inactive),1.02 (inactive),0.884 (inactive)
NC(=O)C1CO1 (centres undefined) [Glycidamide] (20 µM),0.988,0.992,0.998,1.06,1.05 (inactive),0.935 (inactive),0.988 (inactive),0.993 (inactive),1.07 (inactive),1.02 (inactive),1.02 (inactive),0.973 (inactive)
CCC(Cc1c(I)cc(I)c(N)c1I)C(=O)O (centres undefined) [Iopanoic acid] (20 µM),0.989,1.13,1,1.05,0.999 (inactive),0.978 (inactive),0.879 (inactive),1.1 (inactive),0.994 (inactive),1.04 (inactive),0.985 (inactive),0.969 (inactive)
OC[C@H]1O[C@@](CO)(O[C@H]2O[C@H](CO)[C@@H](O)[C@H](O)[C@H]2O)[C@@H](O)[C@@H]1O [Sucrose] (50 µM),1.08,0.938,1.09,1.12,0.917 (inactive),1.07 (inactive),1.08 (inactive),1 (inactive),0.977 (inactive),0.964 (inactive),1.05 (inactive),1.12 (inactive)
CN(C)CCN1C(=O)c2ccccc2N(C)c2ccccc21 [Dibenzepine hydrochloride] (20 µM),1.02,0.993,0.972,0.677,1.06 (inactive),0.993 (inactive),1.03 (inactive),1.01 (inactive),1.01 (inactive),1.02 (inactive),0.985 (inactive),1.06 (inactive)
CC(C)(C)NCC(O)COc1cccc2c1CCC(=O)N2 (centres undefined) [Carteolol hydrochloride] (20 µM),0.96,1.01,0.997,0.895,0.987 (inactive),0.985 (inactive),1.01 (inactive),1.01 (inactive),0.982 (inactive),1 (inactive),0.996 (inactive),0.982 (inactive)
